log2 fold change data for 27 targets are collected here from the supplement of paper PMC10849652.

About 8,800 targets were measured; listed, in parts, are those with a hit and a random draw of the rest. About 0.5% of all pairs of compound and target were hits.

UniProt P48729, sequence (P48729 whole entry, looked up): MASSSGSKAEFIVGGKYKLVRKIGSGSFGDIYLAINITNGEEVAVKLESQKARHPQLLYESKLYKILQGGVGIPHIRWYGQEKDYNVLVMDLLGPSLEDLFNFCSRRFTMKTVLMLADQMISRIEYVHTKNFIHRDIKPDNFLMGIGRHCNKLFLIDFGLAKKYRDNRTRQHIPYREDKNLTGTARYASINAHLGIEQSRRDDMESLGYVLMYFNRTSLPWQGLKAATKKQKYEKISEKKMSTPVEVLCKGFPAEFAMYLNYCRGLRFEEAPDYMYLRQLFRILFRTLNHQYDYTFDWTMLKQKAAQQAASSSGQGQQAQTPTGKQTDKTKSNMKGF
UniProt Q7L7V1, sequence (Q7L7V1 whole entry, looked up): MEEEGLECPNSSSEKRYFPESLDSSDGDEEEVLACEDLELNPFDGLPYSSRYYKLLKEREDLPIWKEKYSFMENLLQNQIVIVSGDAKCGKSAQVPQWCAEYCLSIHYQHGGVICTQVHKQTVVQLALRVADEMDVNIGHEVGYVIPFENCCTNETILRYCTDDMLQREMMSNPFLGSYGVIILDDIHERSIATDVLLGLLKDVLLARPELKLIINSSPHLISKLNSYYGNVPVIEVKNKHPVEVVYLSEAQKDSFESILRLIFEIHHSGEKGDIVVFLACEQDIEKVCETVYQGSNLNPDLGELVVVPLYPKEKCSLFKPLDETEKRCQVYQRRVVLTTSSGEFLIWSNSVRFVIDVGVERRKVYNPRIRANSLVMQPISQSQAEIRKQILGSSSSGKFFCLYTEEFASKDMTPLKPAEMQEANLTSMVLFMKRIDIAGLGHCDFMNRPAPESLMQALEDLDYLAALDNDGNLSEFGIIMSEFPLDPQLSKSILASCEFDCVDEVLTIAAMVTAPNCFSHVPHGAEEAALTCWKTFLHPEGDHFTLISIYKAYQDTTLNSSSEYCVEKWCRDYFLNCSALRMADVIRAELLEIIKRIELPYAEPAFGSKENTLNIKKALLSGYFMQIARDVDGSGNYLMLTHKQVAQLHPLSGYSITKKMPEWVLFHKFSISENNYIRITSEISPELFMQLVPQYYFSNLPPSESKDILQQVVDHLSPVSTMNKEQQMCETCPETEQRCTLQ
UniProt O75534, sequence (O75534 whole entry, looked up): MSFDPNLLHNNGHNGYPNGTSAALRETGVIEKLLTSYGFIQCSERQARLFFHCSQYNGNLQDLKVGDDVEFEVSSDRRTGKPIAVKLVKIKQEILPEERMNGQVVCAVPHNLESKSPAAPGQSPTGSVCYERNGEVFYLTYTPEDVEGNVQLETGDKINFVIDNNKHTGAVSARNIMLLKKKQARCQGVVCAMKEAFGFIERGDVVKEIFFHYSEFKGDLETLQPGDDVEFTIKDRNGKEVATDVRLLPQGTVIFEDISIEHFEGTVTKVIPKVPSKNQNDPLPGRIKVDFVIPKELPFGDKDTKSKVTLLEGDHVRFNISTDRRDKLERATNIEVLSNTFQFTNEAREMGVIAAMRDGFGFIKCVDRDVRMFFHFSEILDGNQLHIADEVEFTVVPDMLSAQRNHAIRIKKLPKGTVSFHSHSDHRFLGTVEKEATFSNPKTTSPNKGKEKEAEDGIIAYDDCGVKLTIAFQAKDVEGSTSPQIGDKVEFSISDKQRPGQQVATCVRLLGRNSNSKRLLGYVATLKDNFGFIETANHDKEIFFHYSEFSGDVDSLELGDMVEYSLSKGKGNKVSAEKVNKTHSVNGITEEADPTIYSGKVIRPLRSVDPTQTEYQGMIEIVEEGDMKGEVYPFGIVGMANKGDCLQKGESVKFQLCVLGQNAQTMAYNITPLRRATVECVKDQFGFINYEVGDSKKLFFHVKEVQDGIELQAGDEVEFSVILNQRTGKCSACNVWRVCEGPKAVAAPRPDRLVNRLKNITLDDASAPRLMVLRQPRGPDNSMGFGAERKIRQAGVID
UniProt Q9UJA2, sequence (Q9UJA2 whole entry, looked up): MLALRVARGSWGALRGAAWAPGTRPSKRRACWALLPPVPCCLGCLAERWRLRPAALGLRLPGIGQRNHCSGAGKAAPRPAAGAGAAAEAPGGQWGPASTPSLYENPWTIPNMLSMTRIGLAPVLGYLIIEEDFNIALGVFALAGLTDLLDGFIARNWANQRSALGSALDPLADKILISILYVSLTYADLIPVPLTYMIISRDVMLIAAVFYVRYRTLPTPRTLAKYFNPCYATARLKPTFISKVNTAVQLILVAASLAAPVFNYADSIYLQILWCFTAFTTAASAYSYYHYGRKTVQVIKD
UniProt Q9BW66, sequence (Q9BW66 whole entry, looked up): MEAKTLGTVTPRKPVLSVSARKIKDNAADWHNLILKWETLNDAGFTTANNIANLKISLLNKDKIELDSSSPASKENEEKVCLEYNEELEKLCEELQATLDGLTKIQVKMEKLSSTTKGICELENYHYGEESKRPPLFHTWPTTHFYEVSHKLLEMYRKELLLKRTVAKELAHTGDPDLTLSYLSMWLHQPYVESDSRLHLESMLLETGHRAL
UniProt O75122, sequence (O75122 whole entry, looked up): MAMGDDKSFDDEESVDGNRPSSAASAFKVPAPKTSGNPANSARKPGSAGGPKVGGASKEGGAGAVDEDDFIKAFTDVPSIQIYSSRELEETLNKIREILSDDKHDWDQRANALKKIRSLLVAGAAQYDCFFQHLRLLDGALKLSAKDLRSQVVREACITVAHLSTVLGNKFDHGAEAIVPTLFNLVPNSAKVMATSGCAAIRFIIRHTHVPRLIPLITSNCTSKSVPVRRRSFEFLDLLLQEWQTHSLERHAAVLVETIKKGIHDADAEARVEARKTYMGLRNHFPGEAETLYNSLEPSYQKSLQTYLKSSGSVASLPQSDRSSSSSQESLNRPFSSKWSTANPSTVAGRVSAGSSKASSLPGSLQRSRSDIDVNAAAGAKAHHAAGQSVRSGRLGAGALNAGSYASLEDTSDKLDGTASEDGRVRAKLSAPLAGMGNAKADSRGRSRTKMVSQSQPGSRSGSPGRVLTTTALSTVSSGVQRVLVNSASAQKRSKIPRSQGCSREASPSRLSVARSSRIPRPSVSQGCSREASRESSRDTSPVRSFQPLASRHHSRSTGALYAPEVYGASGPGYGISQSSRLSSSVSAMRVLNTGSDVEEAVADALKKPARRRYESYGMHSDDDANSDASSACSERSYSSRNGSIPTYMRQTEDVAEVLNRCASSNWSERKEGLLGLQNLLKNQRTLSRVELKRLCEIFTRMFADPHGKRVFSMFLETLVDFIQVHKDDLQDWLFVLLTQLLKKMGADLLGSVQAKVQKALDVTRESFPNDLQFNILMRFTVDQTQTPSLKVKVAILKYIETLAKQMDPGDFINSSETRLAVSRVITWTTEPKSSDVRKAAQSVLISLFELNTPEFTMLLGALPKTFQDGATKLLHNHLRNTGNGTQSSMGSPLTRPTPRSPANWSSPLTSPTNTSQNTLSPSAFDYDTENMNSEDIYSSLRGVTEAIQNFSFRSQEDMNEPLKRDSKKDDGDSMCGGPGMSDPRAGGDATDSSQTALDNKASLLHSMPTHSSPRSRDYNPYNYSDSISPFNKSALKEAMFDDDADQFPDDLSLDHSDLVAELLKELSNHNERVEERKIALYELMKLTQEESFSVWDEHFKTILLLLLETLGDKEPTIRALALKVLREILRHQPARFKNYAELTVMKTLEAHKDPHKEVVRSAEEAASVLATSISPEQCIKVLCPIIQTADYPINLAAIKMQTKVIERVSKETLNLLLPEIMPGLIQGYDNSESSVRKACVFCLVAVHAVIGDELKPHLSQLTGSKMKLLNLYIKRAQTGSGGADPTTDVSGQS
UniProt P48730, sequence (P48730 whole entry, looked up): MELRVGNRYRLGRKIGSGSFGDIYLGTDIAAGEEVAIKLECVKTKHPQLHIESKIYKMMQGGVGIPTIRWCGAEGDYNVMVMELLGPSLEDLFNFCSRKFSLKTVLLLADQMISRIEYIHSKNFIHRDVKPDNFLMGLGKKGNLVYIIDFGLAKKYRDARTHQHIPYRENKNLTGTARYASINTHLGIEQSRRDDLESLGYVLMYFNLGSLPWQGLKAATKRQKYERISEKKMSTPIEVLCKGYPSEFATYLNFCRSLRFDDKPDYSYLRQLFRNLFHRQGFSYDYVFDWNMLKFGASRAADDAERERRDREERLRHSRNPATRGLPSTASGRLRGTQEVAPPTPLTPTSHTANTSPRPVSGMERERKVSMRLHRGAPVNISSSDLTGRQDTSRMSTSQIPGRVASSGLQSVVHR
UniProt Q08345, sequence (Q08345 whole entry, looked up): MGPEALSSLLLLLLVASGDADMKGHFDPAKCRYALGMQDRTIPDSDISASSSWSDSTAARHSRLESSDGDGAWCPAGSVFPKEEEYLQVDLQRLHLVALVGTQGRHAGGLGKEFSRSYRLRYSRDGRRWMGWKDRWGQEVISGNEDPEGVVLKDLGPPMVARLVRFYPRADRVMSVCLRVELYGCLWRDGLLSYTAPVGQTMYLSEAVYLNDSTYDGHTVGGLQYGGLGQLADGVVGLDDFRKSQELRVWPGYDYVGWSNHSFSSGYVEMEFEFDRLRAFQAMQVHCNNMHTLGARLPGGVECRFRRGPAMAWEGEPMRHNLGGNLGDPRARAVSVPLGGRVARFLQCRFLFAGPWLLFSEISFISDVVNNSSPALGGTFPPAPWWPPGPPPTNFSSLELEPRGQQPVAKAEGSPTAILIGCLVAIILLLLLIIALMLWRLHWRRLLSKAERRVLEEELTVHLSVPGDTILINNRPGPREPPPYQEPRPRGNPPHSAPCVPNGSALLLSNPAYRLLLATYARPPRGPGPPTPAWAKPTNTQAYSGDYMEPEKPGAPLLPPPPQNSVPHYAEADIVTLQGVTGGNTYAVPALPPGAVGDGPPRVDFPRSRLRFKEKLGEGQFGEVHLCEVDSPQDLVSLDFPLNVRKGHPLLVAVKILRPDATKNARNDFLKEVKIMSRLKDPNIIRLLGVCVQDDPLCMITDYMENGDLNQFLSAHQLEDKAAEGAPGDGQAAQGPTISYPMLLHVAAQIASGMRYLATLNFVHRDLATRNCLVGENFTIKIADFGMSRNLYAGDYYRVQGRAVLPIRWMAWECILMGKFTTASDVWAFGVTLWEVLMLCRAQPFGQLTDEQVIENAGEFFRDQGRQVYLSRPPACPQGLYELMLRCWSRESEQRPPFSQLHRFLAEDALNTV

Compound in one experiment: CN1CC[C@H](c2c(O)cc(O)c3c(=O)cc(-c4ccccc4Cl)oc23)[C@H](O)C1 [alvocidib]
Put plainly: log2 fold change, soluble protein after heating vs DMSO (PISA); higher = thermal stabilisation; K562 lysate, 10 uM; active = over 0.2 and 3.5 SD of the protein, either way, in both replicates (recomputed). An outline of the steps: (§1)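 Quantification was by TMTpro 16plex LC-MS/MS with equalised channel sums, applied to the supernatant after 21,000xg for 90 min. Samples were crude K562 extract at 1 mg/mL protein in PBS pH 7.4 with 1 mM MgCl2, treated with 10 μM compound for 30 min, heated for 3 min across 48°C-58°C, pooled and brought to 0.5% NP-40 at 4°C. Values are log-two fold changes in thermal stability relative to solvent controls, from duplicates.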
Regarding DDR1 isoform 5 (UniProt Q08345), the log2 fold change is -0.034 (inactive).
For the target CSDE1 isoform 3 (UniProt O75534), the log2 fold change was 0.029 (inactive).
With CLIP1 isoform 2 (UniProt P30622), the log2 fold change is 0.029 (inactive).
Take DALRD3 (UniProt Q5D0E6): the log2 fold change was -0.016 (inactive).
For the target DLGAP5 isoform 3 (UniProt Q15398), the log2 fold change was 0 (inactive).
In the case of CSNK1A1 (UniProt P48729), the log2 fold change was 0.007 (inactive).
As to CHMP4A (UniProt H0YIN6), the log2 fold change was -0.197 (inactive).
In the case of CLASP2 (UniProt O75122), the log2 fold change was -0.139 (inactive).
With DONSON (UniProt Q9NYP3), the log2 fold change was 0.04 (inactive).
Turning to CSRP2 (UniProt Q16527), the log2 fold change is -0.028 (inactive).
On to COL6A3 (UniProt P12111), for which the log2 fold change is 0.045 (inactive).
On to CRLS1 (UniProt Q9UJA2), for which the log2 fold change is 0.056 (inactive).
In the case of DHX32 (UniProt Q7L7V1), the log2 fold change was 0.019 (inactive).
Turning to CSNK1D (UniProt P48730), the log2 fold change is 0.244 (inactive).
As for CINP isoform 3 (UniProt Q9BW66), the log2 fold change is -0.056 (inactive).
The same measure, in the same setting: the figure for DNM2 isoform 4 (UniProt P50570) is -0.16 (inactive); for DESI2 (UniProt Q9BSY9) it is -0.07 (inactive); for CLIP1, A0A3B3ITA2 it is -0.036 (inactive).

Compound in a further experiment: CN1CCc2c(c3ccccc3n2Cc2ccc(C(=O)NO)cc2)C1 [Tubastatin A]
Described as above. In outline:
as §1
DDR1 isoform 5 (UniProt Q08345): the log2 fold change was 0.052 (inactive).
CNIH4 (UniProt Q9P003): the log2 fold change is 0.1 (inactive).
CHFR (UniProt Q96EP1): the log2 fold change was -0.052 (inactive).
For the target DHRS13 (UniProt Q6UX07), the log2 fold change was -0.087 (inactive).
As to CSNK1A1 isoform 3 (UniProt P48729), the log2 fold change was -0.138 (inactive).
CSDE1 isoform 3 (UniProt O75534): the log2 fold change is -0.014 (inactive).
As to CLIP1 isoform 2 (UniProt P30622), the log2 fold change was 0.117 (inactive).
CYP4V2 (UniProt Q6ZWL3): the log2 fold change is -0.1 (inactive).
With CSNK1A1 (UniProt P48729), the log2 fold change was -0.105 (inactive).
CHMP4A (UniProt H0YIN6): the log2 fold change was 0.193 (inactive).
For the target CLASP2 (UniProt O75122), the log2 fold change is -0.066 (inactive).
Regarding COPS9 (UniProt Q8WXC6), the log2 fold change is -0.272 (inactive).
Still for that read-out and setting: to CSAD isoform 3 (UniProt Q9Y600) belongs 0.082 (inactive).
The same measure, in the same setting: to DONSON (UniProt Q9NYP3) belongs -0.079 (inactive); to CPLX1 (UniProt O14810), 0.04 (inactive).
On the same count and under the same terms, to CYP2S1 isoform 2 (UniProt Q96SQ9) belongs 0.027 (inactive); to COL6A3 (UniProt P12111), 0.017 (inactive); to CRLS1 (UniProt Q9UJA2), 0.007 (inactive).
As for DHX32 (UniProt Q7L7V1), the log2 fold change was 0.027 (inactive).
CSNK1D (UniProt P48730): the log2 fold change was -0.085 (inactive).
As for CINP isoform 3 (UniProt Q9BW66), the log2 fold change was -0.107 (inactive).
For the target DNM2 isoform 4 (UniProt P50570), the log2 fold change was -0.095 (inactive).
The same measure, in the same setting: the figure for CLIP1, A0A3B3ITA2 is 0.152 (inactive).
